# Assay results: PubChem BioAssay (NCATS)
# Inconclusive results are not listed. Entries that show only a call come without a potency. Active and inactive are the calls of the source. Calls come from the whole dose curve; as a rule, active = well fitted cell-killing curve with a large enough effect; inconclusive = small, poorly fitted or top-dose-only effect; inactive = flat fitted curve, though single readings scatter.
# Test: Quantitative highthroughput screen to assess conditional lethalithy of NOMO1 cells grown in RPMI1640 with untreated serum (RPMI+s) (AID 1963876); note: nearly all actives have a fitted effect of over 35% in size
# Details: NOMO1 AML cells in RPMI+serum, CellTiter-Glo viability, 48 h; series mostly up to 45.8 µM
# Procedure, shortened: (§1)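 Each medium arm—HPLM with 10% dialyzed FBS, or RPMI1640 with 5 mM glucose and 10% untreated or dialyzed FBS—was screened against an 11-point, 3-fold compound titration for 48 h at 37 °C, with CellTiter-Glo luminescence as endpoint.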
# Potency is the fitted concentration of half-maximal effect.
row,SMILES,Potency
1,NS(=O)(=O)c1ccc(NC2=CC(=O)c3ccccc3C2=O)cc1,inactive
2,CC=CCC=CCCC(=O)[C@H]1O[C@@H]1C(N)=O,inactive
3,Cc1oncc1C(=O)Nc1ccc(C(F)(F)F)cc1,inactive
4,CC1(C)[C@H]2CC[C@]3(C)[C@@H](C(=O)C=C4[C@@H]5C[C@@](C)(C(=O)O)CC[C@]5(C)CC[C@]43C)[C@@]2(C)CC[C@@H]1O,inactive
5,CC(Cc1ccc(O)c(O)c1)(NN)C(=O)O (stereo unspecified),inactive
6,O=c1[nH]c(=O)n([C@H]2C[C@@H](O)[C@@H](CO)O2)cc1C=CBr,inactive
7,Cc1c(C)c2c(c(C)c1O)CCC(C)(COc1ccc(CC3SC(=O)NC3=O)cc1)O2 (stereo unspecified),inactive
8,O=C1c2ccccc2-c2n[nH]c3cccc1c23,14.8 µM (active)
9,C[C@H](NCc1ccc2c(c1)nc(NC(=O)c1ccc(-c3cn[nH]c3)s1)n2CCc1ccccc1)C(C)(C)C,9.35 µM (active)
10,CC(=O)O[C@]1(C(C)=O)CC[C@@H]2[C@@H]3C[C@H](C)C4=CC(=O)CC[C@]4(C)[C@H]3CC[C@@]21C,inactive
11,O=C1c2c(O)cc(O)cc2O[C@H](c2cc(O)c(O)c(O)c2)[C@H]1O,inactive

# Test: Quantitative highthroughput screen to assess conditional lethalithy of NOMO1 cells grown in RPMI1640 with dialyzed fetal bovine serum (RPMI+ds) (AID 1963877); note: nearly all actives have a fitted effect of over 30% in size
# Details: NOMO1 in RPMI+dialyzed FBS viability, ATP luminescence, 48 h; series mostly up to 45.8 µM
# Procedure, shortened: as §1
row,SMILES,Potency
1,CC(=Cc1ccccc1)C=C1SC(=S)N(CC(=O)O)C1=O,inactive
2,CC(=O)N1CCN(c2ccc(OCc3nn(C)c(C)c3-c3cccc4c(CCCOc5cccc6ccccc56)c(C(=O)O)n(Cc5cccnc5)c34)cc2)CC1,2.64 µM (active)
3,COc1ccc(Nc2nccc(NCCO)n2)cc1,inactive
4,C[C@]12CC[C@@H]3c4ccc(O)cc4CC[C@H]3[C@H]1[C@@H](O)[C@@H](O)[C@H]2O,inactive
5,C[C@@]12C[C@@]3(O)O[C@@H](O1)[C@]1(COC(=O)c4ccccc4)[C@@H]3C[C@@]12O[C@@H]1O[C@H](CO)[C@@H](O)[C@H](O)[C@@H]1O,inactive
6,CC(=O)NCCC(=O)N[C@@H](CCC(N)=O)C(=O)N[C@@H](CO)C(=O)N[C@@H](CCC(N)=O)C(=O)N[C@@H](CCC(N)=O)C(=O)N[C@H](C(=O)N[C@@H](Cc1ccccc1)C(=O)N[C@]1(C)CCCCCCC=CCCC[C@@](C)(C(=O)N[C@@H](CCC(N)=O)C(=O)N[C@@H](CC(N)=O)C(N)=O)NC(=O)[C@H](CC(C)C)NC(=O)[C@H](CC(C)C)NC(=O)[C@@H](CCCNC(=N)N)NC(=O)[C@H](Cc2c[nH]c3ccccc23)NC(=O)[C@H](CC(C)C)NC(=O)[C@H](CC(N)=O)NC1=O)[C@H](C)O,inactive
7,COC1CCC(N(C(=O)C2CCC(C)CC2)c2cc(C3=CCCCC3)sc2C(=O)O)CC1 (stereo unspecified),inactive
8,O=c1c(-c2ccc(O)cc2)coc2cc(O)cc(O)c12,inactive
9,CCCCN1CCC(CNC(=O)c2c3n(c4ccccc24)CCCO3)CC1,inactive
10,CC(=O)N[C@@H]1[C@H](O[C@@H]2c3ccc(c(Cl)c3)Oc3cc4cc(c3O[C@H]3O[C@H](CO)[C@@H](O)[C@H](O)[C@H]3NC(=O)CCCCCCCC(C)C)Oc3ccc(cc3Cl)C[C@H]3NC(=O)[C@H](N)c5ccc(O)c(c5)Oc5cc(O)cc(c5)[C@H](NC3=O)C(=O)N[C@H]4C(=O)N[C@H]3C(=O)N[C@@H]2C(=O)N[C@@H](C(=O)O)c2cc(O)cc(O[C@H]4O[C@H](CO)[C@@H](O)[C@H](O)[C@H]4O)c2-c2cc3ccc2O)O[C@H](CO)[C@@H](O)[C@@H]1O,inactive
11,NCc1c[nH]c(=S)n1[C@H]1CCc2c(F)cc(F)cc2C1,inactive
12,Cc1[nH]c(C=C2C(=O)Nc3ccc(S(=O)(=O)Cc4c(Cl)cccc4Cl)cc32)c(C)c1C(=O)N1CCC[C@H]1CN1CCCC1,inactive
13,O=c1c(-c2ccc(O)cc2)coc2cc(O[C@@H]3O[C@H](CO)[C@H](O)[C@H](O)[C@H]3O)ccc12,inactive
14,CC(C)(N)C(=O)N[C@H](COCc1ccccc1)C(=O)N1CCC2(CC1)CN(S(C)(=O)=O)c1ccccc12,10.5 µM (active)
15,COc1ccc(-c2oc3c(CC=C(C)C)c(OC4O[C@H](CO)[C@@H](O)[C@H](O)[C@@H]4O)cc(O)c3c(=O)c2OC2O[C@@H](C)[C@H](O)[C@@H](O)[C@@H]2O)cc1 (stereo partly specified),inactive
16,CCOC(=O)O[C@]1(C(=O)OCCl)CC[C@@H]2[C@H]3CCC4=CC(=O)C=C[C@]4(C)[C@@H]3[C@@H](O)C[C@@]21C,inactive
17,O=C(c1ccc(C=Cc2n[nH]c3ccccc23)cc1)N1CCNCC1,0.935 µM (active)
18,N#Cc1ccc(NC(=O)Nc2ccccc2Br)c2n[nH]nc12,inactive
19,S=c1nc[nH]c2nc[nH]c12,1.48 µM (active)
20,CC(=O)N[C@H]1[C@@H]([C@H](O)[C@H](O)CO)OC(C(=O)O)=C[C@@H]1N=C(N)N,inactive

row,SMILES,Potency
1,Cc1c(-c2cccc3c(CCCOc4cccc5ccccc45)c(C(=O)O)n(Cc4cccnc4)c23)c(COc2ccc(N3CCN([S+](=O)([O-])N(C)C)CC3)cc2)nn1C,inactive
2,O=C(C=Cc1ccc(O)cc1)c1ccc(O)cc1O,inactive
3,COC1CCC(C(=O)c2ccc3nc4c(cc3c2)CCCO4)CC1 (stereo unspecified),18.7 µM (active)
4,COc1ccc(-c2c(-c3ccc(O)cc3O)n[nH]c2C)cc1,inactive
5,COc1ccc(-c2coc3cc(O)cc(O)c3c2=O)cc1,inactive
6,CN1CCN(C2=Nc3cc(Cl)ccc3Nc3ccccc32)CC1,inactive
7,Cc1cccc(N(C)C(=S)Oc2ccc3ccccc3c2)c1,inactive
8,N=C1SC(=Cc2ccc(-c3ccc4c(c3)C(=O)NC4=O)o2)C(=O)N1c1ccc(Br)cc1,inactive
9,CC(C)(C(=O)NCC(F)(F)C(F)(F)F)C(=O)N[C@@H]1C(=O)Nc2ccccc2-c2ccccc21,1.87 µM (active)
10,NS(=O)(=O)c1ccc(NC2=CC(=O)c3ccccc3C2=O)cc1,inactive
11,CC=CCC=CCCC(=O)[C@H]1O[C@@H]1C(N)=O,inactive
12,Cc1oncc1C(=O)Nc1ccc(C(F)(F)F)cc1,inactive
13,CC1(C)[C@H]2CC[C@]3(C)[C@@H](C(=O)C=C4[C@@H]5C[C@@](C)(C(=O)O)CC[C@]5(C)CC[C@]43C)[C@@]2(C)CC[C@@H]1O,inactive
14,CC(Cc1ccc(O)c(O)c1)(NN)C(=O)O (stereo unspecified),inactive
15,O=c1[nH]c(=O)n([C@H]2C[C@@H](O)[C@@H](CO)O2)cc1C=CBr,inactive
16,Cc1c(C)c2c(c(C)c1O)CCC(C)(COc1ccc(CC3SC(=O)NC3=O)cc1)O2 (stereo unspecified),inactive
17,O=C1c2ccccc2-c2n[nH]c3cccc1c23,23.5 µM (active)
18,C[C@H](NCc1ccc2c(c1)nc(NC(=O)c1ccc(-c3cn[nH]c3)s1)n2CCc1ccccc1)C(C)(C)C,6.62 µM (active)
19,CC(=O)O[C@]1(C(C)=O)CC[C@@H]2[C@@H]3C[C@H](C)C4=CC(=O)CC[C@]4(C)[C@H]3CC[C@@]21C,inactive
20,O=C1c2c(O)cc(O)cc2O[C@H](c2cc(O)c(O)c(O)c2)[C@H]1O,inactive
